PHOSPHO1 inh: PHOSPHO1 (human) inhibition; Q8TCT1; recombinant PHOSPHO1, absorbance phosphatase assay; inhibition, % at 13.3 µM; hit rate 1.1% among 290,000; in the data active = inhibition above about 60%
Target sequence (Q8TCT1 whole entry, looked up): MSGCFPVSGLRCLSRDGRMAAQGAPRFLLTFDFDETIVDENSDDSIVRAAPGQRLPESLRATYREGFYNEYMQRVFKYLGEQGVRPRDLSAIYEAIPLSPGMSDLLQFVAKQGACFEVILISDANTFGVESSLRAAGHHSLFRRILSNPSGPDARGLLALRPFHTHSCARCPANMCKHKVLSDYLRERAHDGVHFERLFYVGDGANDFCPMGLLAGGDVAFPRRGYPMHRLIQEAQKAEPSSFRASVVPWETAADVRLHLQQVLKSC
NadD inh: blocks S. aureus nicotinate mononucleotide adenylyltransferase | AID 602399 | inhibition, % at 20 µM | hit rate 0.78% among 360,000 | purified NadD enzyme, colorimetric absorbance read-out; in the data active = inhibition above about 26%
SUMO HTRF inh: SUMOylation inhibition; P63279; HTRF SUMOylation assay, SAE1/SAE2 + UBC9, in vitro; inhibition, % at 35 µM; hit rate 0.36% among 290,000; AID 2006; in the data active = inhibition above about 50%, passing the limit was not always enough
Target sequence (P63279 whole entry, looked up): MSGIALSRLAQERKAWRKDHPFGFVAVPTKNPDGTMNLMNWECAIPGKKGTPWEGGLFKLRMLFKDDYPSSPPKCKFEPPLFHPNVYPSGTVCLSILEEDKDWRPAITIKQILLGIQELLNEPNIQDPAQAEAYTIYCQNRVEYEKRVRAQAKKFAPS
p-CIP stab down: compounds decreasing mouse p/CIP protein stability; Q05BA5; F442A p/CIP-EGFP cells, EGFP fluorescence, 16 h; decrease of EGFP signal, % at 10 µM; hit rate 0.01% among 290,000;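 active = EGFP signal decrease of at least 30% at 10 µM or well 3 SD below plate mean, unless failing retest; inactive = the rest, including hits failing retest or dose response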
NadD conf: confirmation of Staphylococcus aureus NadD inhibitors; shares compounds with NadD inh; inhibition, % at 20 µM; hit rate 13% among 2,000; AID 624309; purified S. aureus NadD, colorimetric enzyme assay; in the data active = inhibition mostly above about 42%, no sharp cut-off; inactive = mostly below about 42%
An asterisk follows results filed as active; nt = not tested or not shown. In the library only some 1.8% were active in any assay of this set; here they are far more common.

SMILES | PHOSPHO1 inh | NadD inh | SUMO HTRF inh | p-CIP stab down | NadD conf
CC1=NN(c2ccc(C)c(C)c2)C(=O)C1C(c1cccc(O)c1)C1C(=O)N(c2ccc(C)c(C)c2)N=C1C (centres undefined) | 50 | 37* | 22 | 6 | 61*
O=C(Cc1cn2ccsc2n1)Nc1nc2c(s1)CN(Cc1ccccc1)CC2 | 43 | 35* | -27 | 7 | 6
Cc1ccccc1CN1C(=O)C(C)S/C1=N/N=C/c1ccco1 (centres undefined) | -11 | 7 | 11 | -2 | nt
CCOC(=O)/C(C#N)=C/c1cccc(C)c1 | 12 | -6 | 10 | 7 | nt
Cc1ccc(S(=O)(=O)Nc2nnc(CC(C)(C)C)s2)cc1 | nt | 2 | 2 | -2 | nt
Cc1cc(OCC(=O)Nc2ccc(N3CCCC3)cc2)cc(C)c1Cl | 3 | 43* | 1 | 2 | 18
Cc1cccc2sc(NNC(=O)c3ccc(S(=O)(=O)N4CC(C)CC(C)C4)cc3)nc12 (centres undefined) | -18 | 58* | -26 | 2 | 54*
CCC(=O)Nc1ccc(C(=O)NNC(=O)CCCCC(=O)NNC(=O)c2ccc(NC(=O)CC)cc2)cc1 | nt | 3 | nt | nt | nt
COc1ccc(NC(=O)C2Cc3c(-c4ccccc4)ccnc3O2)cc1OC (centres undefined) | nt | 3 | nt | nt | nt
N#Cc1ccc(NC(=O)Nc2ccc(Oc3ccc(NC(=O)Nc4ccc(C#N)cc4)cc3)cc2)cc1 | 46 | 28* | 10 | -6 | -2
COC(=O)c1sc(S(=O)(=O)Nc2ccc(C)c(C)c2)c(C(=O)OC)c1C | 6 | -3 | 4 | -5 | nt
COc1ccc(-c2csc(NC(=S)NC(=O)c3cccs3)n2)cc1OC | 1 | 8 | 25 | -11 | nt
Cc1ccc(CNC(=O)c2ccc(N3CCC4(CC3)CC(c3ccccc3)=NO4)c(NC(=O)c3ccc(Br)cc3)c2)cc1 | -6 | 36* | 1 | -1 | 13
CC(=O)c1ccc(N2CCN(C(=O)CNC(=O)c3ccc(Br)o3)CC2)cc1 | nt | 4 | nt | nt | nt
Cc1ccc(S(=O)(=O)Nc2cccc(-c3ccc(N4CCCCCC4)nn3)c2)cc1C | 15 | 42* | -1 | -4 | 36
CCCn1c(C(C)Nc2nc(-c3ccc(Cl)c([N+](=O)[O-])c3)cs2)nc2ccccc21 (centres undefined) | -13 | 20 | 12 | -5 | nt
CCC(=O)Nc1ccc(C(=O)COC(=O)c2nc3nccc(C)n3n2)cc1 | nt | 46* | nt | nt | 86*
CCOc1ccc(N=C2SC(C(=O)Nc3ccccc3C#N)C(N)=C2C(=O)Nc2ccc(Cl)cc2)cc1 (centres undefined) | 34 | 31* | -10 | 2 | 6
COCCn1c(-c2ccc(-c3ccc([N+](=O)[O-])cc3Br)o2)nc2c1c(=O)[nH]c(=O)n2CC(C)C | 37 | 44* | 26 | -20 | 6
N#Cc1c(-c2ccco2)cc(-c2ccc(F)cc2)nc1N | -7 | 52* | 32 | -9 | 1
CC(=Nc1ccccc1)C1=C(O)CSC1=O | -60 | 3 | 28 | -4 | nt
COc1ccc(NS(=O)(=O)c2ccc3nc(COc4cccc5ccccc45)[nH]c3c2)cc1 | -90 | 38* | -4 | -6 | 36
Cc1cccc(C)c1-n1nnnc1C1(C)CCC(=O)N1C1CC1 (centres undefined) | nt | -4 | nt | nt | nt
Cc1c(N=Cc2c(O)n(C)c(=O)c3ccccc23)c(=O)n(-c2ccccc2)n1C | 19 | -6 | 26 | -5 | nt
N#CC1=C(N)NC(SCC(=O)c2ccc(Cl)cc2)=C(C#N)C12CCCC2 | 45 | 33* | -4 | 3 | 38
SMILES | PHOSPHO1 inh | NadD inh | SUMO HTRF inh | p-CIP stab down | NadD conf
Cc1sc2ncnc(N3CCC(C(=O)Nc4nnc(SCc5ccccc5F)s4)CC3)c2c1C | nt | 47* | nt | nt | 4
COc1ccc(-c2csc(NC(=O)C3CCN(c4ncnc5sc(C)c(C)c45)CC3)n2)cc1OC | nt | 9 | nt | nt | nt
CCCCCCc1cc2cc(/C(N)=N/NC(=O)c3ccncc3)c(=O)oc2cc1O | nt | 61* | nt | nt | 8
Cc1ccc(-c2cc(C(=O)Nc3ccc(S(=O)(=O)Nc4onc(C)c4C)cc3)c3ccccc3n2)cc1 | 44 | 31* | 17 | -8 | 66*
O=C1Nc2ccccc2N(O)N1c1ccc(Cl)cc1 | 8 | 6 | -8 | 10 | nt
CCN(CC)S(=O)(=O)c1ccc(N2CCCC2)c(NC(=O)C2CSC3(C)CCC(=O)N23)c1 (centres undefined) | nt | 3 | nt | nt | nt
COc1ccc(CCNC(=O)CCCn2c(SCC(N)=O)nc3cc4c(cc3c2=O)OCO4)cc1OC | 42 | nt | 7 | 2 | nt
CSc1ccc(C(c2c(C(=O)O)[nH]c3ccccc23)c2c(C(=O)O)[nH]c3ccccc23)cc1 | 8 | 37* | 33 | -1 | 48*
Cc1ccc2cc(C#N)c(N3CCCC3)nc2c1C | 3 | 34* | 7 | 2 | 2
N#CC(=C1NC(=O)c2ccccc21)c1nc2ccccc2n1CCO | nt | -6 | nt | nt | nt
Cc1[nH]n(-c2ccc(Br)cc2)c(=O)c1C=Nc1ccc(S(=O)(=O)Nc2nccs2)cc1 | -2 | 42* | 20 | -4 | 40
Cc1nn(Cc2c(Cl)cccc2Cl)c(C)c1NC(=O)c1cnn2c(C(F)F)cc(-c3ccccc3)nc12 | -7 | 43* | 29 | -6 | 1
O=c1c2ccccc2nc(/C=C/c2c[nH]c3ccccc23)n1-c1ccc([N+](=O)[O-])cc1 | 1 | 40* | -6 | 9 | -1
Cc1nnc(NC(=O)c2sc3nc(-c4cccs4)cc(C(F)(F)F)c3c2N)s1 | 37 | 30* | -24 | -166 | -3
CCOC(=O)c1ccc(NC(=O)C2COc3ccccc3O2)cc1 (centres undefined) | 8 | -5 | -5 | -5 | nt
COc1ccc2nc(C)cc(SCC(=O)N/N=C/c3ccc(O)cc3O)c2c1 | -10 | 13 | 8 | -2 | nt
O=c1[nH]c(C2CCCN(S(=O)(=O)c3ccccc3Cl)C2)nc2c1nnn2Cc1ccc2c(c1)OCCO2 (centres undefined) | 41 | 37* | nt | -1 | 35
NC(CSC1(c2cccc3ccccc23)c2ccccc2-c2ccccc21)C(=O)O (centres undefined) | nt | 42* | nt | nt | 64*
COc1ccc(Cc2nc3ccc(C(=O)NCCc4ncccc4C)cc3o2)cc1OC | nt | -2 | nt | nt | nt
N#CC1=C2SCN(c3ccccc3)CN2C(=O)CC1c1cccs1 (centres undefined) | 81* | 44* | 40 | -3 | 16
COc1ccc(N(CC(=O)NC(C)(C)C)C(=O)CCC(=O)Nc2nccs2)c(OC)c1 | 34 | -8 | -16 | 4 | nt
C#CCn1c(=NC(=O)c2ccc(S(=O)(=O)N3CCCc4ccccc43)cc2)sc2cc(S(N)(=O)=O)ccc21 | 6 | 50* | 8 | -20 | 39
